Shown are actives, neighbours in structure and some others; about 4.1% of the full set was active somewhere.
PolyA inh – yeast polyadenylation inhibition. AID 1875. activity score, % at 12 µM. hit rate 0.02% among 300,000. S. cerevisiae SKY197-pL101 polyadenylation reporter, beta-gal luminescence; efflux-impaired pdr1/pdr3 knockout yeast; score 100 = 6 SD above DMSO;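 active means lowest replicate activity score at least 50, where 100 means six control SD above control mean; inconclusive means lowest score under 50 but half or more replicates reach 50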;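 further: yeast exposed to compound for 9 h at 30 °C; higher score means more reporter readthrough which indicates perturbed polyadenylation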
DAX1 inh-1 – blocks DAX1 repression of SF-1 activated StAR promoter. HEK293T StAR-luciferase reporter, SF-1/DAX-1 repression relief. inhibition, % at 6.8 µM. hit rate 1.1% among 370,000. AID 652010;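 active means inhibition above the mean over all tested compounds plus 3 SD, cut at about 3.6% in these data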;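 further: 0% = DAX-1 cells with DMSO and 100% = cells lacking DAX-1 with DMSO; higher inhibition means more luminescence from relief of DAX-1 repression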
DAX1 inh-2 – NR0B1 (DAX1) inhibition; inhibition, % at 6.75 µM; HEK293 Gal4-DAX1 luciferase reporter, luminescence; P51843; hit rate 0.99% among 340,000; AID 504766;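 active means inhibition above the mean over all tested compounds plus 3 SD, cut at about 4.2% in these data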;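 further: 0% = DAX1-transfected cells with DMSO and 100% = empty-vector control cells with DMSO; inhibition shows as a rise in luminescence from relieved DAX1 repression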
Target sequence (P51843 207-470 limits assumed): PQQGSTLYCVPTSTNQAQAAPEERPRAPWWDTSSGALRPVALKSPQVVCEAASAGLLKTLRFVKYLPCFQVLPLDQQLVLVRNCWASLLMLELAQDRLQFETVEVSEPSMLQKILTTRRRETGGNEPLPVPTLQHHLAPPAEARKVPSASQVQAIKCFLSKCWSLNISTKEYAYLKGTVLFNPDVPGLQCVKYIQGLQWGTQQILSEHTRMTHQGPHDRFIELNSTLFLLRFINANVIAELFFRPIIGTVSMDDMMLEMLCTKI
ssDAF12 agonist – S. stercoralis DAF-12 activation, primary screen; activation, % at 6.8 µM; AID 652126; hit rate 1% among 370,000; HEK293 ssDAF-12/GRIP1 lit1-tk-luc reporter, luminescence; % of 3 µM dafachronic acid response;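 active means activation above the mean over all tested compounds plus 3 SD, cut at about 0.9% in these data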;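 further: 0% = DMSO-only wells and 100% = 3 µM delta7-dafachronic acid wells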
hgDAF-12 ag – agonists of H. glycines DAF-12 nuclear receptor. HEK293 GAL4-hgDAF12 UAS-luciferase reporter, agonist luminescence; normalized to butyrate control. activation, % at 6.8 µM. hit rate 1.8% among 370,000;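 active means activation above a cutoff set at the mean of all screened compounds plus 3 SD, cut at about 10% in these data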;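 further: 0% = DMSO wells and 100% = sodium butyrate wells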
hcDAF12 agonist – activates DAF-12 receptor from parasite H. contortus. HEK293 hcDAF-12 lit1-tk-luc reporter, luminescence; 0% DMSO, 100% Δ7-dafachronic acid. activation, % at 6.8 µM. hit rate 1.4% among 370,000;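 active means activation above the mean of all tested compounds plus 3 SD, cut at about 5.5% in these data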;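 further: 100% = response to 3 µM Δ7-dafachronic acid high control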
* marks the source's active call; other numbers are inactive results; u = inconclusive; x = not tested or not shown.

SMILES | PolyA inh | DAX1 inh-1 | DAX1 inh-2 | ssDAF12 agonist | hgDAF-12 ag | hcDAF12 agonist
CCCC1CCC2(CC1)CCC2OC(=O)Nc1ccc2c(c1)OCO2 (stereo not given) | x | x | x | -1.9 | 4.1 | -1.7
O=C(O)C1CCCC2CN3CCc4c([nH]c5ccccc45)C3C(O)C21 (stereo not given) | -12.1 | -0.5 | 1.8 | -0.2 | 3.5 | 0.2
Nc1nc2c(ccc3ccccc32)s1 | -16.9 | 0.3 | 4.9* | -0.4 | 1.3 | 3.0
Fc1ccc2nc(Nc3nc4c(F)cc(F)cc4s3)sc2c1 | 3.9 | -0.1 | 0.5 | 0.7 | 0.8 | 4.1
CC(=O)c1oc2ccccc2c1NC(=O)CCCN1C(=O)c2ccccc2C1=O | 13.6 | 3.5 | -0.1 | -0.4 | 6.3 | 5.8*
CS(=O)(=O)NNC(=O)c1csc(Cc2c(Cl)sc3ccc(Cl)cc23)n1 | 23.2 | -0.5 | 4.6* | -1.1 | 1.2 | -1.1
CC(=O)Nc1ccc(S(=O)(=O)N(C)c2ccc(OCCOc3ccccc3F)cc2)cc1 | x | -1.4 | -0.5 | -1.1 | -1.1 | -3.3
Clc1ccccc1Cn1nnc(-c2ccccc2)n1 | -12.4 | 0.3 | -0.1 | 4.3* | 2.0 | 0.1
O=C(COc1cc2oc(=O)c3c(c2cc1Cl)CCCC3)N1C[C@H]2C[C@@H](C1)c1cccc(=O)n1C2 | 29.0 | -0.9 | 5.7* | -1.8 | 0.6 | 0.2
O=C1OCCN/C1=C\C(=O)c1ccc(Cl)cc1 | -5.0 | 0.0 | x | -1.9 | 0.2 | 2.0
COc1ccc(C2NC(=S)N(Cc3ccc(Cl)cc3)C(C)=C2C(C)=O)cc1 (stereo not given) | x | -0.4 | x | -1.4 | -1.0 | -1.8
COc1ccc(NC(=O)c2ccccc2NC(=O)CSc2ccc(C)cc2)cc1 | 8.1 | 0.8 | 0.7 | -0.6 | 3.3 | 5.9*
O=C(NCCNCc1cccc(Cl)c1)c1ccco1 | x | 2.3 | 0.5 | 1.1* | 1.3 | -0.5
CC(C)(C)OC(=O)COc1ccc(/C=N/NC(=O)CN2CCCCC2)cc1 | 4.5 | 0.9 | 0.7 | -0.9 | 12.7* | 0.3
CC(=O)N(CCCc1ccc(C(C)(C)C)cc1)CCCN(C)C | -16.2 | -0.1 | 0.4 | -1.1 | -1.5 | 0.0
O=C(Nc1cc(Cl)cc(Cl)c1)c1cnn2cccnc12 | 3.9 | 0.4 | 0.3 | -0.8 | -0.6 | -0.4
Cc1ccc(CC(=O)Nc2cccc(C)n2)cc1 | 8.5 | 1.7 | 2.1 | 1.9* | 4.6 | 3.2
CCSc1nnc(NC(=O)CC)s1 | -16.9 | 0.2 | 1.1 | -0.9 | 0.1 | -1.9
O=C(Cn1c(=O)cnc2ccccc21)NNC(=O)c1ccc(Cl)cc1 | x | 0.6 | 0.2 | -0.6 | 2.0 | 0.0
O=C(N/N=C/c1cccc(NC(=O)c2ccc(Cl)cc2)c1)c1ccc(O)cc1 | 7.9 | 1.0 | -2.6 | -0.9 | 7.5 | 0.2
Fc1ccc(CSc2nc3ccccc3[nH]2)cc1 | 0.0 | 3.4 | 3.3 | -0.2 | 11.6* | 3.1
COc1cc(C2CC=C(C(=O)O)C(c3ccccc3F)N2S(=O)(=O)c2ccc(C)cc2)cc(OC)c1OC (stereo not given) | x | -0.6 | x | -1.7 | 3.2 | -1.5
O=[N+]([O-])c1ccc(Oc2ccc(S(=O)(=O)N3CCOCC3)cc2)cc1 | -3.0 | -1.1 | -1.9 | -1.4 | -3.9 | -1.4
CC(C)Oc1ccc(CCc2n[nH]c(=S)n2-c2ccccc2)cc1 | -15.3 | -1.3 | 4.3* | -0.3 | 0.9 | -2.2
Nc1cc2ccccc2cc1NS(=O)(=O)N1CCCCC1 | x | -0.2 | x | 0.1 | -1.2 | 0.8
SMILES | PolyA inh | DAX1 inh-1 | DAX1 inh-2 | ssDAF12 agonist | hgDAF-12 ag | hcDAF12 agonist
CCOc1ccc(NC(=O)Nc2ccccc2SC)cc1 | -3.5 | 2.4 | 4.5* | -1.1 | 11.3* | 3.7
O=C(Nc1ccccc1F)c1ccc2ncsc2c1 | -20.0 | 0.3 | -0.3 | -0.2 | 12.7* | 0.6
CCC(c1nnc(SCC(=O)Nc2ccc(NC(C)=O)cc2)n1Cc1ccccc1)N(C)C (stereo not given) | -3.1 | -0.6 | 0.7 | -1.0 | 2.3 | 0.6
Cc1ccc(CN2CC(N3CC=CC3)CS2(=O)=O)cc1 (stereo not given) | x | -1.2 | x | -0.9 | 0.1 | -1.2
O=C1N2Cc3ccccc3C2CS(=O)(=O)N1C1CCCC1 (stereo not given) | x | -0.7 | x | -0.6 | 4.9 | -2.1
O=C(CSc1ccc(-c2ccccn2)nn1)c1ccccc1 | -6.7 | 0.2 | 4.6* | -0.6 | 9.3 | 2.4
COc1ccc(N=Cc2oc3ccc4ccccc4c3c2O)cc1 | 0.3 | 2.0 | 0.3 | 1.2* | 4.7 | 2.8
COc1cccc(/C=N/NC(=O)CCNc2n[nH]c(=O)[nH]c2=O)c1OC | 10.1 | 1.5 | -0.6 | 1.5* | -4.8 | -2.5
COc1ccc(Nc2nnc(SCC(=O)NC3CCS(=O)(=O)C3)s2)cc1 (stereo not given) | x | 3.6* | 0.5 | -0.2 | 1.9 | 1.9
COC(=O)[C@]12C[C@H](CC(=O)NCc3cccc(C(F)(F)F)c3)C(=O)N(Cc3ccco3)C1=C[C@H](COCc1ccccc1)O[C@@H]2C | x | -1.4 | x | -0.7 | 6.1 | -1.6
Cc1ccc2cc(CCNC(=O)c3ccco3)c(=O)[nH]c2c1C | -4.2 | 4.4* | 2.6 | -0.5 | 12.9* | 6.5*
Cc1cc(C(=O)COc2cccc([N+](=O)[O-])c2)c(C)n1C1CC1 | x | 1.8 | 0.3 | -0.2 | 12.6* | 2.9
O=C(COc1ncnc2sccc12)NC1CCCCC1 | x | 1.3 | 1.3 | -1.0 | 0.1 | 0.7
CCN(CC)CCCNC(=O)CSc1nnc(-c2ccncc2)n1-c1ccc(OC)cc1 | x | 0.9 | x | -0.5 | -0.3 | -2.4
CC1(C)SC(=S)N(/N=C/c2cccnc2)C1N(O)C(=O)Nc1ccccc1 (stereo not given) | 2.4 | -0.5 | 6.2* | -0.3 | -0.7 | 0.3
N#Cc1ccc(C(=O)Oc2coc(CSc3ncccn3)cc2=O)cc1 | x | x | x | 0.0 | 2.7 | 0.7
COc1cccc(C2CCCCN(C)C2=O)c1 (stereo not given) | 17.5 | 0.8 | 4.6* | -2.2 | 0.4 | -2.1
Cc1cccc(S(=O)(=O)Nc2nc3ccccc3nc2NCC2CCCO2)c1 (stereo not given) | -13.0 | 0.3 | -0.3 | -1.7 | 3.1 | -0.6
Cc1ccccc1-c1cnc2c(c1)C(=O)N([C@@H](C)CO)C[C@@H](C)[C@H](CN(C)Cc1ccccc1F)O2 | x | -0.1 | 0.5 | -0.5 | 4.6 | 1.4
CC(=O)Cc1nsc(Nc2ccc(C)cc2)n1 | 5.1 | 4.2* | 2.6 | 0.8 | 12.2* | 4.6
COc1cccc(CN(C)C(=O)[C@H]2O[C@@H](n3cnc4c(=O)[nH]c(N)nc43)[C@H](O)[C@@H]2O)c1 | x | -1.0 | x | -1.0 | 0.5 | -0.3
CC(C)[C@@H](C)/C=C/[C@@H](C)[C@H]1CC[C@@H]2[C@]1(C)CCC1[C@]23C=C[C@]2(C[C@@H](O)CC[C@]12C)N(c1ccc(F)cn1)O3 (stereo not given in full) | x | 1.3 | x | -0.1 | 3.1 | 1.7
O=C(N/N=C/c1ccc(F)cc1)c1c(O)c2ccccc2[nH]c1=O | 59.5* | -0.3 | 0.3 | -1.9 | -1.0 | -0.4
COc1ccc(NC(=O)c2ccccn2)cc1 | 3.1 | x | -2.0 | x | x | x
COc1ccc(S(=O)(=O)NNC(=O)c2csc(-n3nc(C)cc3C(F)(F)F)n2)cc1 | 3.7 | 0.4 | 0.0 | -1.7 | -0.9 | -1.6

Assay outcomes (PubChem)
